{"source": "PubChem BioAssay (EPA / NIEHS)", "note": "Activity calls are given as the source filed them. Rule for the calls: active = hit-call score of the fitted dose curve at least 0.9, where 1 is the maximum; inactive = score below 0.9.", "data": [{"read-out": "Glutathione S-transferase M3 (GSTM3), GSTM3 (gene 2947)", "experiment": "LTEA_HepaRG_GSTM3: Life Technologies and Expression Analysis (LTEA) Assay for Glutathione S-transferase M3 (GSTM3) using HepaRG (AID 2283501)", "details": "mRNA level, 48 h; actives raise or lower the signal", "experimental": "LTEA_HepaRG is a cell based, multiplexed-readout assay that uses HepaRG, a human liver cell line, with measurements taken at 48 hours after chemical dosing on a 96-well plate.LTEA_HepaRG_GSTM3 is one of 102 assay component(s) measured in the LTEA HepaRG cell culture assay. It is a marker of Oxidative Stress.Data from the assay component LTEA_HepaRG_GSTM3 was analyzed into 1 endpoint. This assay endpoint, LTEA_HepaRG_GSTM3, was analyzed with bidirectional fitting relative to DMSO as the negative control and baseline of activity. Using a type of inducible reporter, measures of mRNA induction for gain or loss-of-signal activity can be used to understand regulation of transcription factor activity. To generalize the intended target to other relatable targets, this assay endpoint is annotated to the transferase intended target family, where the subfamily is alkyl and aryl transferase.\nA total of 1060 chemcials from the ToxCast library were tested in eight-point concentration-response experiments. Cell culture and cytotoxicity assays were conducted at Thermo Fisher Scientific's Custom Services facility (Madison, WI). A single lot of human HepaRG cells (Thermo Fisher Scientific, Frederick, MD) was used for the cell culture experiments. 96-well format collagen type I coated plates of human HepaRG cells were prepared using established methods. Briefly, cryopreserved HepaRG cells were thawed, plated at a density of approximately 100,000 cells/well in HepaRG Thaw, Plate, and General Purpose media (HPRG770, Thermo Fisher Scientific), and incubated for 48 hours. 0.5% DMSO was selected as vehicle control to balance the requisite need of DMSO in HepaRG cultures to maintain differentiation (for example, baseline metabolism, proportions of hepatocytes vs. cholangiocytes), while enabling further hepatic receptor pathway activation (for example, PXR and CAR) in response to chemical exposure. 48 hours after plating, the culture medium was replaced with HepaRG Serum-Free Incudtion Media. Cells were exposed to each test chemical in duplicate and maintained in CO2 incubators for another 48 hours. Chemical plates were thawed to room temperature and 200x concentrations of treatment groups were prepared. 8-point conentration-reponse curves were made with the highest exposure at 100 uM, followed by half-log dilutions, all in 0.5% DMSO. Each test plate contained variouse controls, induction positive controls (1mM phenobarbital), cytotoxicity positive controls ([…] aflatoxin B1), vehicle controls (0.5% DMSO), and total lysis controls (0.5% DMSO). Cell morphology images were taken using an Essen IncuCyte FLR automated microscope, with six 96-well plates imaged in about 24 minutes. Images were captured and exported and JPEG files. Spent culture media was transfered to black-well plates for the LDH assay, and remaining media was sorted at -80 C for later use. Cells were treated with RLT buffer and frozen until shipped for gene expression analysis. Total RNA was isolated from the cell suspension in 75 uL of Buffer RLT (Qiagen, Germantown, MD 20874) by Quintiles/Expression Analysis (Durham, NC) using a custom isolation procedure. Total RNA from each plate well was transferred to a preamplification plate. Fluidigm's 96.96 Dynamic ArrayTM (Fluidigm, Amsterdam, the Netherlands) technology was used for gene expression analyses by quantitative reverse transcription polymerase chain reaction (qRT-PCR, performed by Quintiles/Expression Analysis, Durham, NC)89. Standard TaqManTM Assays (Applied Biosystems/ThermoFisher Scientific, Foster City, CA) were used to assess the expression of 93 genes selected based on their selectivity and sensitivity to important hepatic receptors known to be modulated by environmental chemicals; importance in human hepatocyte functionality; and hepatotoxicity. […]", "values": [{"smiles": "CC[C@H](C)C(=O)O[C@H]1C[C@H](O)C=C2C=C[C@H](C)[C@H](CC[C@@H](O)C[C@@H](O)CC(=O)O)[C@H]21", "outcome": "inactive"}, {"smiles": "Cc1nccn1-c1ccc(Sc2cccc(C3(C(N)=O)CCOCC3)c2)cc1", "AC50": "23.8 µM (active)"}, {"smiles": "Cn1cc[nH]c1=S", "outcome": "inactive"}, {"smiles": "OCCNCCO", "outcome": "inactive"}, {"smiles": "NC(N)=O", "outcome": "inactive"}, {"smiles": "OCC(CO)(CO)CO", "outcome": "inactive"}, {"smiles": "OC[C@H]1O[C@@H]2O[C@H]3[C@H](O)[C@@H](O)[C@@H](O[C@H]4[C@H](O)[C@@H](O)[C@@H](O[C@H]5[C@H](O)[C@@H](O)[C@@H](O[C@H]6[C@H](O)[C@@H](O)[C@@H](O[C@H]7[C@H](O)[C@@H](O)[C@@H](O[C@H]1[C@H](O)[C@H]2O)O[C@@H]7CO)O[C@@H]6CO)O[C@@H]5CO)O[C@@H]4CO)O[C@@H]3CO", "outcome": "inactive"}, {"smiles": "O=C(O)c1ccc2c(c1)nc(C(=O)NC1CCN(C3CC3)CC1)n2Cc1cc(-c2ccc(Cl)s2)on1", "outcome": "inactive"}, {"smiles": "CCCCCCCCCCCCCCO", "outcome": "inactive"}, {"smiles": "CCCCCCCC1CCC(=O)O1", "note": "(stereo not given)", "outcome": "inactive"}, {"smiles": "COCc1nnc(-c2ccc[n+]([O-])c2)n1-c1c(Cl)c(Cl)cc2[nH]c(=O)c(=O)[nH]c12", "outcome": "inactive"}, {"smiles": "OC(CCl)CCl", "outcome": "inactive"}, {"smiles": "c1ccc(C(O[C@@H]2CCCN(CCc3ccc4c(c3)OCO4)C2)c2ccccc2)cc1", "AC50": "90.3 µM (active)"}, {"smiles": "Cc1nc(-c2ccccn2)ncc1C(=O)Nn1cc(C)c2cc(F)ccc21", "outcome": "inactive"}, {"smiles": "OC[C@H]1O[C@@](CO)(O[C@H]2O[C@H](CO)[C@@H](O)[C@H](O)[C@H]2O)[C@@H](O)[C@@H]1O", "outcome": "inactive"}, {"smiles": "Nc1ccn([C@@H]2O[C@H](CO)[C@@H](O)[C@@H]2O)c(=O)n1", "outcome": "inactive"}, {"smiles": "NC(=O)N1c2ccccc2C=Cc2ccccc21", "outcome": "inactive"}, {"smiles": "OCc1ccccc1", "outcome": "inactive"}, {"smiles": "NNC(=O)c1ccncc1", "outcome": "inactive"}, {"smiles": "CCCCOC(=O)c1ccccc1", "outcome": "inactive"}, {"smiles": "O=C(O)c1cccc(C[C@@H]2COc3ccc(OCc4nc5cc(F)ccc5s4)cc3[C@@H]2O)c1", "outcome": "inactive"}, {"smiles": "O=C(O)c1cccc(C(=O)O)c1", "outcome": "inactive"}, {"smiles": "O=S1(=O)CCCO1", "outcome": "inactive"}, {"smiles": "CC(C)CCCCCCOC(=O)C1CCCCC1C(=O)OCCCCCCC(C)C", "note": "(stereo not given)", "outcome": "inactive"}, {"smiles": "CCCCCCCCN(C)C", "outcome": "inactive"}, {"smiles": "CC(=O)c1ccccc1", "outcome": "inactive"}, {"smiles": "Cc1ncc([C@@H](CCCCCCc2ccc3c(n2)NCCC3)CC(=O)O)cn1", "outcome": "inactive"}, {"smiles": "CCOc1ccc2[nH]cc(C(=O)NCc3ccccc3)c(=O)c2n1", "outcome": "inactive"}, {"smiles": "Cc1ccc(S(=O)(=O)NC(=O)NN2CCCCCC2)cc1", "outcome": "inactive"}, {"smiles": "Cn1c(=O)c2[nH]cnc2n(C)c1=O", "outcome": "inactive"}, {"smiles": "CCc1ccc(O)c(C(C)(C)C)c1", "outcome": "inactive"}, {"smiles": "CCCOc1ccc(S(=O)(=O)N2CCN(CC)CC2)cc1-c1nc2c(CC)n(Cc3ccccn3)nc2c(=O)[nH]1", "outcome": "inactive"}, {"smiles": "CCn1nc(C)c2c1C(=O)NCC(c1ccc(O)cc1)=N2", "outcome": "inactive"}, {"smiles": "NC(=O)NN=Cc1ccc([N+](=O)[O-])o1", "outcome": "inactive"}, {"smiles": "CCc1cccc(CC)c1N", "outcome": "inactive"}, {"smiles": "C=CCc1cc(S(=O)(=O)c2ccc(O)c(CC=C)c2)ccc1O", "outcome": "inactive"}, {"smiles": "CCCc1ccccc1", "outcome": "inactive"}, {"smiles": "O=c1[nH]cnc2c1ncn2[C@H]1CC[C@@H](CO)O1", "outcome": "inactive"}, {"smiles": "O=C(NO)C1(NS(=O)(=O)c2ccc(Oc3ccc(F)cc3)cc2)CCOCC1", "outcome": "inactive"}, {"smiles": "CC1(C)C(=O)N(Cl)C(=O)N1Cl", "outcome": "inactive"}]}]}
